Out of some 2,200 compounds screened, about 480 (22%) were called active. No rule for the calls is given here. Only a sample is shown. Potency and affinity values are given separately.
Experiment: S. Typhimurium GFP fluorescence modified counterscreen for PhoP regulon inhibitor project dose response (AID 1981);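 also: 0% = induced DMSO wells and 100% = uninduced wells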
Settings: 4 h; series mostly up to 150 µM; inhibition: at the top concentration

| SMILES | inhibition |
| --- | --- |
| Cc1ccc(-c2[nH]c(-c3ccc(Cl)cc3)nc2SCC(=O)NCC2CCCO2)cc1 (centres undefined) | -22.5% (inactive) |
| S=C(NN=C1C2CC3CC(C2)CC1C3)Nc1ccccc1 | -20.6% (inactive) |
| Cc1ccc(C(C(=O)NCc2ccco2)N(CCc2ccccc2)C(=O)Cn2nnc3ccccc32)o1 (centres undefined) | 0.66% (inactive) |
| O=C(Nc1cccc(-c2cn3cccnc3n2)c1)c1ccco1 | -0.8% (inactive) |
| Cn1c(NCc2ccccc2O)nc2ccccc21 | -11% (inactive) |
| N/C(=N\OC(=O)c1ccc(F)cc1)c1nonc1N | -2.93% (inactive) |
| CNC(=O)c1ccc(-c2ccc(F)cc2)s1 | 3.2% (inactive) |
| COc1cc(/C=C2/SC(=S)N(CC(=O)Nc3cccnc3)C2=O)cc(OC)c1OC | 0.53% (inactive) |
| CCCCCCC(=O)N(O)C1CC(=O)N(c2ccc(C)cc2)C1=O (centres undefined) | 32.2% (inactive) |
| C=CCNC(=S)NNC(=O)c1cccn(Cc2ccc(Cl)cc2)c1=O | -6.06% (inactive) |
| Nc1cc(Br)c(N)c(Br)c1 | 3.41% (inactive) |
| CC(=O)NC1C(c2nc3ccccc3s2)=C(c2ccccc2)C(=O)N1c1ccc(C)cc1 (centres undefined) | 8.75% (inactive) |
| CC1Cc2ccccc2N1C(=O)COC(=O)c1ccc(S(=O)(=O)N(C)C)cc1 (centres undefined) | -8.24% (inactive) |
| COC(=O)Cc1c(O)ccn(Cc2ccc(F)cc2)c1=O | 2.05% (inactive) |
| CCc1c(C)c2cc(Cl)c(O)c(CN(C)C)c2oc1=O | -4.76% (inactive) |
| CC1=CC(C)(C)n2c(O)c(C3=NC(=S)NC3=O)c3cc(OC(=O)c4cccc5ccccc45)cc1c32 | 3.99% (inactive) |
| N=c1n(CC(=O)c2ccc([N+](=O)[O-])cc2)c2ccccc2n1Cc1ccccc1 | 6.44% (inactive) |
| Cn1c(=N)n(CC(=O)c2ccc(Br)s2)c2ccccc21 | 3.25% (inactive) |
| COc1cc(S(=O)(=O)N2CCCCC2)ccc1NC=O | 4.28% (inactive) |
| NC1=Nc2ccccc2Oc2ccccc21 | 9.55% (inactive) |
| NC1=NC(=Nc2cccc(Cl)c2)c2ccccc21 | 2.71% (inactive) |
| c1ccc2c(C3=NNC(=NC4CCCCC4)SC3)c[nH]c2c1 | 22.7% (inactive) |
| CN(C)S(=O)(=O)Nc1ccc(C(=O)O)cc1 | -3.1% (inactive) |

| SMILES | inhibition |
| --- | --- |
| COc1cccc(OCC(O)CN2CCN(c3ccccn3)CC2)c1 (centres undefined) | 4.43% (inactive) |
| Cn1c(SCC(=O)NC(=O)c2cccc([N+](=O)[O-])c2)nnc1-c1ccc(F)cc1 | -12.3% (inactive) |
| O=C(Cn1cc[n+](CC(=O)c2ccccc2)c1)c1ccccc1 | 2.89% (inactive) |
| C/C(=N/Nc1nc(-c2ccccc2)cc(-c2ccc(F)cc2)n1)c1cccc(N)c1 | -15.2% (inactive) |
| c1ccc(-c2nnc(SCCC3OCCCO3)o2)cc1 | 0.89% (inactive) |
| CC1(C)CC2CC(C)(CN2C(=O)COC(=O)c2n[nH]c(=O)c3ccccc23)C1 (centres undefined) | -11.8% (inactive) |
| Fc1ccccc1COc1ccc(Br)cc1CNCc1ccncc1 | 6.22% (inactive) |
| c1ccc(COc2ccccc2CNCc2cccnc2)cc1 | -13.4% (inactive) |
| O=[N+]([O-])c1ccccc1CNc1ccc(F)c(Cl)c1 | -9.25% (inactive) |
| O=c1cc(CSc2nc(NCc3ccccc3)c3ccccc3n2)nc2ccc(Cl)cn12 | -1.33% (inactive) |
| N#CCCN(C(=O)CN1C(=O)NC2(CCCC2)C1=O)c1ccccc1F | -3.3% (inactive) |
| O=C(CCNS(=O)(=O)c1cccc2nsnc12)Nc1ccc2c(c1)OCCO2 | -1.71% (inactive) |
| Cc1nc2c(=O)n(C)c(=O)n(C)c2nc1Cl | 27.1% (inactive) |
| Cc1cc(C)nc(/N=C(\N)Nc2ccc(SC(F)F)cc2)n1 | -2.31% (inactive) |
| CC(=O)c1c(C)[nH]c(C(=O)CSc2nnc(-c3ccco3)n2Cc2ccccc2)c1C | -0.99% (inactive) |
| O=C(Cn1nc(Cc2cccnc2)c2ccccc2c1=O)NCc1ccc2c(c1)OCO2 | -5.89% (inactive) |
| Cc1ccc(S(=O)(=O)c2cn(Cc3ccc(F)cc3)c3cc4c(cc3c2=O)OCO4)cc1 | 1.56% (inactive) |
| CCn1cc(C(=O)O)c(=O)c2cc(Br)ccc21 | 23.3% (inactive) |
| O=C(O)c1cc(NCc2ccc3c(c2)OCO3)ccc1N1CCOCC1 | -0.23% (inactive) |
| Cc1cccc(C(=O)O/N=C2\CCSc3ccc(C)cc32)c1 | -14.1% (inactive) |
| Cc1cccc(OCC(=O)N(Cc2cccs2)C2CCS(=O)(=O)C2)c1C (centres undefined) | -15.6% (inactive) |
| O=c1c2c([nH]c3ccccc13)CCCCC2 | 19.2% (inactive) |
| CCCOc1ccc(/C=N/O)cc1 | -3.17% (inactive) |

| SMILES | inhibition |
| --- | --- |
| C/C(=N/Nc1nc(-c2ccc(Cl)cc2)cs1)c1cccs1 | -14.2% (inactive) |
| O=C(C[n+]1cc(-c2ccccc2)n2c1CCCCC2)c1ccc(Cl)cc1 | -1.46% (inactive) |
| Clc1ccc(-c2c[n+](Cc3ccc(Cl)cc3Cl)c3n2CCCCC3)cc1 | -3.21% (inactive) |
| CCN(CC)CC(=O)Nc1nc(-c2ccc(Cl)cc2)cs1 | -7.54% (inactive) |
| Clc1ccc(C[n+]2cc(-c3ccc(Cl)cc3)n3c2CCC3)cc1 | 7.72% (inactive) |
| CCOC(=O)Cc1ccc(NS(=O)(=O)c2ccc(SC)cc2)cc1 | -8.64% (inactive) |
| CCOC(=O)N1CCN(C(=O)c2ccc(NC(=O)c3ccc(C)cc3)cc2)CC1 | 12.8% (inactive) |
| O=C(O)C1CCC(N2C(=O)C3CCCCC3C2=O)CC1 (centres undefined) | -1.85% (inactive) |
| COC(=O)c1sccc1NC(=O)c1cccnc1 | 0.03% (inactive) |
| Cc1ccc(Nc2nnc(C3C(=O)N(C)C4(C)CC3c3cc(Br)ccc3O4)s2)cc1 (centres undefined) | -4.36% (inactive) |
| Cc1ccc(S(=O)(=O)c2c(C(=O)c3ccccc3)cnc3cc4c(cc23)OCCO4)cc1 | 16.2% (inactive) |
| CC1(C)CC(=O)C2=C(C1)N(Cc1ccccc1)C(=O)C2(O)C(F)(F)F (centres undefined) | 2% (inactive) |
| CCN1C(=O)/C(=C/N2CC(C)CC(C)C2)SC1=S (centres undefined) | -15.7% (inactive) |
| Cc1ccsc1/C=N/NC(=O)Cn1cnc2ccccc21 | -7.04% (inactive) |
| Cc1ccc([N+](=O)[O-])cc1NC(=S)NC(=O)C(C)(C)C | -14.7% (inactive) |
| Cc1cc([N+](=O)[O-])ccc1NC(=O)Cc1ccc(F)cc1 | -22.2% (inactive) |
| CN(CCO)c1cc(Sc2nc3ccccc3s2)c2nonc2c1[N+](=O)[O-] | 0.73% (inactive) |
| Cc1ccccc1-n1c(C)cc(/C=N/Nc2ccc([N+](=O)[O-])cn2)c1C | 0.91% (inactive) |
| O=C(CSc1n[nH]c(=O)[nH]c1=O)N/N=C/c1ccccc1 | -7.06% (inactive) |
| O=C(CSc1nc2ccccc2s1)Nc1ccc(N2CCOCC2)c(Cl)c1 | -4.65% (inactive) |
| COc1ccc(NC(=O)c2sccc2SCC#N)cc1 | -8.07% (inactive) |
| CC(=S)c1c(C)cc2cc(C)ccn12 | -0.73% (inactive) |
| CN(C)c1ccnc(Oc2ccc(F)cc2)c1C#N | -6.5% (inactive) |

| SMILES | inhibition |
| --- | --- |
| CCn1c(SCc2ccc(F)cc2)nnc1C1CCN(S(=O)(=O)c2ccc(OC)cc2)CC1 | -8.67% (inactive) |
| Cc1ccc(C(C)C)c(OCC(=O)Nn2c(=O)[nH]c3ccccc3c2=O)c1 | 10% (inactive) |
| COc1ccc(S(=O)(=O)N2Cc3ccccc3CC2C(=O)N2CCOCC2)cc1OC (centres undefined) | -0.72% (inactive) |
| CCNC(=O)NC1(C(=O)Nc2ccc3c(c2)OCCO3)CCCCC1 | -6.31% (inactive) |
| CCN(CC)c1ccc(S(=O)(=O)Nc2cc(Cl)ccc2Cl)cc1NC(=S)NC(=O)C1CCCC1 | -28.7% (inactive) |
| CCN1CCN(Cc2ccc(C)cc2C)CC1 | -22.1% (inactive) |
| Cc1ccc(C2NNC(=O)C2NC(=O)c2ccccc2)cc1 (centres undefined) | -8.3% (inactive) |
| Cc1nc(N)sc1Cc1ccc2c(c1)OCO2 | -1.43% (inactive) |
| C=CCNc1sc(C(=O)c2ccc(C)cc2)c(N)c1C#N | 7.13% (inactive) |
| COC(=O)C(CCSC)NC(=O)c1cccc([N+](=O)[O-])c1 (centres undefined) | 1.67% (inactive) |
| NC(=O)c1cnn(Cc2ccc(Cl)cc2)c1N | -11.2% (inactive) |
| Cc1nc2c(Cl)cccc2c2c1CC(CBr)O2 (centres undefined) | 8.79% (inactive) |
| CC(=O)NC12CC3CC(C1)CC(C(=O)OCC(=O)c1ccc4c(c1)OCCO4)(C3)C2 | -5.94% (inactive) |
| O=C1CC(c2ccco2)CC(O)=C1C=Nc1cc(Cl)cc(Cl)c1 (centres undefined) | 4.95% (inactive) |
| Cc1cccc(NC(=O)c2cc(N3C(=O)CCC3=O)ccc2Cl)n1 | -10.7% (inactive) |
| Cc1oc(CC(C)C)c(CN2CCCC2)c1C(=O)O | 3.44% (inactive) |
| Cn1ncc(N=Cc2ccccc2O)c1C(=O)Nc1ccccc1 | -4.37% (inactive) |
| O=C(Cc1cccs1)Nc1nc2c(s1)CCCC2 | -17.5% (inactive) |
| Cn1cccc1C1NC(=O)c2c(sc3c2CCC(C(C)(C)C)C3)N1 (centres undefined) | 5.09% (inactive) |
| Cc1c(NS(=O)(=O)c2ccc(N(C)C3CCCCC3)c([N+](=O)[O-])c2)c(=O)n(-c2ccccc2)n1C | 8.27% (inactive) |
| CCCCOc1ccc(NC(=O)Nc2nnc(C)s2)cc1 | -0.03% (inactive) |
| COc1cccc2[nH]c3c(N4CCN(Cc5ccc6c(c5)OCO6)CC4)ncnc3c12 | 11.1% (inactive) |
| O=C(NCc1cccs1)Nc1cccs1 | -6.17% (inactive) |

| SMILES | inhibition |
| --- | --- |
| O=C(c1cccc(S(=O)(=O)N2CCOCC2)c1)N1CCCC1 | -6.02% (inactive) |
| O=C1C2CCCN2c2ccc(S(=O)(=O)N3CCOCC3)cc2N1Cc1ccccc1F (centres undefined) | 8% (inactive) |
| Cc1ccc(/C=C/C(=O)c2ccccc(=O)c2O)cc1C | 15.5% (inactive) |
| O=C(CSc1nncs1)Nc1ccc2c(c1)OCCO2 | -10.3% (inactive) |
| Cc1cccc(C)c1Nc1nnc(SCC(=O)Nc2sccc2C#N)s1 | -5.47% (inactive) |
| COc1ccccc1N1CCN(C/C(O)=C(\C#N)c2nc(-c3ccccc3)cs2)CC1 | 38.2% (inactive) |
| COc1ccc(CN2CCOCC2)cc1Br | -4.59% (inactive) |
| COc1ccc(C(=O)Oc2c(CN3CCOCC3)cc(Cl)c3cccnc23)cc1 | -4.17% (inactive) |
| O=C(CCN1CCN(c2ccc(F)cc2)CC1)Nc1ccccc1F | -7.81% (inactive) |
| Cc1sc(NC(=O)c2ccco2)c(CN2CCN(c3ccc(F)cc3)CC2)c1C | -1.58% (inactive) |
| CNc1ncc(Cc2ccccc2)s1 | -5.18% (inactive) |
| COC(=O)c1[nH]c2ccc(C)cc2c1NC(=O)Nc1ccc(OC)cc1 | 15.2% (inactive) |
| CC(=O)Nc1ccc(S(=O)(=O)N2CCC(n3cnc4cc(F)ccc43)CC2)cc1 | -8.65% (inactive) |
| CC(=O)c1c(C)n([O-])c2ccccc2[n+]1=O | 1.77% (inactive) |
| O=C(CSc1nc2[nH]ncc2c(=O)[nH]1)N1CCCCC1 | -11.2% (inactive) |
| Cc1ccc2nc(C(F)OC(F)(F)F)[nH]c2c1 (centres undefined) | -19.4% (inactive) |
| Nc1cccc(-c2nc3ccc(N)cc3s2)c1 | 22.6% (inactive) |
| O=[N+]([O-])/C=C/c1cc2ccccc2[nH]1 | 32.9% (inactive) |
| CCN(CC)CCN(Cc1cc2cc3c(cc2[nH]c1=O)OCCO3)C(=O)NC1CCCCC1 | -14.5% (inactive) |
| c1ccc(Oc2cc(-c3ccccc3)ncn2)cc1 | 2.31% (inactive) |
| COc1ccc(CN2C(=O)Cc3c2nc(N)c2c(N)nc(N4CCCCC4)c(C#N)c32)cc1 | 25.6% (inactive) |
| C=COC(=O)CSc1snc(SCC(=O)OC)c1C#N | -13% (inactive) |
